# Laboratory results reported in PubChem BioAssay (Tox21).
# Values joined by “and” are separate entries in the source; they are usually repeats but may differ in a detail not shown here. Equal entries are not always repeated. Records with an inconclusive call do not appear. Entries that show only a call come without a potency. Values without a mark were called inactive. Active and inactive are the calls of the source. Calls come from the whole dose curve; as a rule, active = well fitted cell-killing curve with a large enough effect in the repeat runs; inconclusive = weak or mixed curves, or effect the other way; inactive = flat fitted curve, though single readings scatter.
# Assay: cAMP Responsive Elements (CRE) small molecule agonists, cell-based qHTS assay: qHTS cell viability counter screen (AID 2060914); note: nearly all actives have a fitted effect of over 50% in size
# Settings: CRE-bla HEK293T viability, CellTiter-Glo luminescence, 5 h; series mostly up to 92.4 µM
# In short: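 Cytotoxicity was measured as ATP luminescence (CellTiter-Glo, 30 min at room temperature) in the same wells as the CRE-bla FRET read-out. HEK293T CRE-bla cells had 3 h compound exposure at 37C/5% CO2.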
# Potency is the fitted concentration of half-maximal effect.
Structure (SMILES),Potency,"activity change, negative = cytotoxicity"
Cc1nnc2n1-c1sc(CCC(=O)N3CCOCC3)cc1C(c1ccccc1Cl)=NC2,inactive,–
CCN(Cc1ccc(Cl)nc1)/C(=C/[N+](=O)[O-])NC,inactive,–
CCC1(c2ccc(N)cc2)CCC(=O)NC1=O (stereo not given),inactive,–
COc1ccc2c(c1OC)C(=O)O[C@@H]2[C@H]1c2cc3c(cc2CCN1C)OCO3,inactive,–
C[C@]12CC[C@H]3[C@@H](CCC4=CC(=O)CC[C@@]43C)[C@@H]1CC[C@@H]2O,inactive,–
CCC(Cl)CCl (stereo not given),inactive,–
O=C(O)C(Cl)(Cl)Br,inactive,–
CC(C)CP(=S)(S)CC(C)C,inactive,–
Cc1ccccc1OP(=O)(Oc1ccccc1C)Oc1ccccc1C,inactive,–
C=CCOC(N)=O,inactive,–
c1ccc(-c2ccccc2)cc1,inactive,–
O=NN1CCN(N=O)CC1,inactive,–
COc1cc(CC(C)N)cc(OC)c1OC (stereo not given),inactive,–
CC(C)(COCC1CO1)COCC1CO1 (stereo not given),inactive,–
CC(C)CCON=O,inactive,–
c1ccc2c(c1)Oc1ccccc1O2,inactive,–
c1ccc(P(c2ccccc2)c2ccccc2)cc1,inactive,–
CC1(C)CON(Cc2ccccc2Cl)C1=O,inactive,–
CN(C)CCc1c[nH]c2cccc(O)c12,inactive,–
Cl/C=C\CCl,inactive,–

Structure (SMILES),Potency,"activity change, negative = cytotoxicity"
COCCl,inactive,–
BrCCCBr,inactive,–
O=C(O)COc1cc(Cl)c(Cl)cc1Cl,inactive,–
C=C(Cl)CSC(=S)N(CC)CC,inactive,–
CCCCC(CC)COC(=O)c1ccc(C(=O)OCC(CC)CCCC)c(C(=O)OCC(CC)CCCC)c1 (stereo not given),inactive,–
O=c1oc2ccccc2c(O)c1C(CC(O)c1ccc(-c2ccc(Br)cc2)cc1)c1ccccc1 (stereo not given),inactive,–
C[CH2][Hg][N]1C(=O)C2C(C1=O)C1(Cl)C(Cl)=C(Cl)C2(Cl)C1(Cl)Cl (stereo not given),–,14.8% [at 18.9 µM]
Clc1ccc2ccccc2c1,inactive,–
COCCC#N,inactive,–
COc1ccc2c(c1OC)C(=O)O[C@H]2[C@@H]1c2cc3c(cc2CCN1C)OCO3,inactive,–
C[N+](C)(C)C,inactive,–
CCCCCCCCCCCCCCCC[N+](C)(C)C,29.5 µM (active) and 61.1 µM (active) and 26.6 µM (active),–
CN(C)C(=O)C(c1ccccc1)c1ccccc1,inactive,–
C[N+](=O)[O-],inactive,–
CCC(CC)(CNC(=O)CCCO)c1cccc(OC)c1,inactive,–
CNC(=O)Oc1cc(C)c(SC)c(C)c1,inactive,–
C[C@]12C=CC(=O)C=C1CC[C@@H]1[C@@H]2CC[C@@]2(C)[C@H]1CC[C@]2(C)O,inactive,–
Nc1ccc(N)cc1,inactive,–
CCOC1Oc2ccc(OS(C)(=O)=O)cc2C1(C)C (stereo not given),inactive,–
CCOC(=O)COc1cc(-c2nn(C)c(OC(F)F)c2Cl)c(F)cc1Cl,inactive,–
